{"source": "PubChem BioAssay AID1508600", "about": "(Functional Genomics Laboratory (NCATS/FGL), 2020)", "note": "Hit rate of the full screen: of about 53,000 sequences, about 3,700 (7%) were called active.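 How the source made its calls: active means gene knockdowns whose robust z-score for IL-1 alpha signal is at least 2 or at most -2, so actives lie on both sides; inactive means the rest.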 The full list was thinned out, with actives kept by preference."}
{"assay": "Components of the Cytosolic LPS Sensing Pathway: Gene Identification via Genome-wide siRNA Screen;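 further: robust z of the log signal after scaling to non-targeting control siRNA wells of the plate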", "details": "RAW264.7 macrophages, IL-1a HTRF, actives lie on both sides, screened at 100 nM (by protocol), cells primed 5 h with Pam3CSK4 first", "how_it_was_run": "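Knockdown: 100 nM siRNA, 48h, RAW264.7. Stimulation: Pam3CSK4 5 h, then LipidA via TransIT-TKO 24 h. Output: supernatant IL-1a HTRF, negative-control-normalized, log robust z-score; viability by CellTiter-Glo.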"}
{"sequence": "CGGGUGAGUGGAAAAACCATT against Atg9b", "z-score": "-0.282 (inactive)"}
{"sequence": "GCGAGUCUAUGUGUUCCCUTT against Cox4i2", "z-score": "0.187 (inactive)"}
{"sequence": "GGUCCUAACCGACAUGUCUTT against Vrk1", "z-score": "0.305 (inactive)"}
{"sequence": "GCACAAGUCUAAACAGCUGTT against Fermt1", "z-score": "0.494 (inactive)"}
{"sequence": "GGUGGACUUAUAUGGUUUUTT against St3gal1", "z-score": "0.408 (inactive)"}
{"sequence": "GGCAAUACAAACAAGUUCUTT against Klhdc2", "z-score": "1.05 (inactive)"}
{"sequence": "GGAUUCGAGUGGUAACAAGTT against Nmral1", "z-score": "0.617 (inactive)"}
{"sequence": "GGUUUUUCAGCUUUGGAACTT against Decr1", "z-score": "-0.822 (inactive)"}
{"sequence": "CCUGUUAAUUGAUUACCUUTT against Pla2r1", "z-score": "1.03 (inactive)"}
{"sequence": "GGUUCACAUGUACAUUAAATT against Cracd", "z-score": "-0.156 (inactive)"}
{"sequence": "GGAAACAGAUUUAAAGUGATT against Efcc1", "z-score": "1.03 (inactive)"}
{"sequence": "GGAAGAUAUGAAGGGCUCATT against Mb", "z-score": "-2.18 (active)"}
{"sequence": "GGAGAAGGUCGAAAAGCCUTT against Rybp", "z-score": "-2.01 (active)"}
{"sequence": "GCAAGAAACGGGAACUAUUTT against Mettl7b", "z-score": "1.25 (inactive)"}
{"sequence": "GGAUGACGUAAUUGACGGCTT against Cyp19a1", "z-score": "0.0212 (inactive)"}
{"sequence": "GGAGUUCUUCACGCGUAACTT against G6pd2", "z-score": "0.599 (inactive)"}
{"sequence": "GGCCUGUAAAAACUAUUGGTT against Mcpt4", "z-score": "0.122 (inactive)"}
{"sequence": "GGCCUUUGCAUGCAAUAGUTT against Zfp119b", "z-score": "0.0596 (inactive)"}
{"sequence": "GAUGAAGAAGAGCAGGCUCTT against Gm5168", "z-score": "1.18 (inactive)"}
{"sequence": "GGAGCUGUUGAAAGAAUAUTT against Relt", "z-score": "2.63 (active)"}
{"sequence": "GUGGCAGCACGACCUAUUCTT against Alyref2", "z-score": "-0.175 (inactive)"}
{"sequence": "CCAGUGCGUCACUCAGUAATT against Ssmem1", "z-score": "-1.11 (inactive)"}
{"sequence": "CCUAUCUUUUCCCUACAUGTT against Cyp4a31", "z-score": "2.01 (active)"}
{"sequence": "CCCACUUUGAGGAAAGCUATT against Itprip", "z-score": "-2.46 (active)"}
{"sequence": "GGAGUAUAACUAUGGCUUCTT against Mvb12a", "z-score": "0.689 (inactive)"}
{"sequence": "GGAGAAGAUAGAAGCUGAGTT against Rad23a", "z-score": "-1.66 (inactive)"}
{"sequence": "CCGGACCAUCUUCGACAGUTT against Pmepa1", "z-score": "-0.783 (inactive)"}
{"sequence": "GGAAGGUGAAGCCAGUUUCTT against Traf3ip2", "z-score": "2.02 (active)"}
{"sequence": "GGUGUGUUCAGGAGUUGAUTT against Col12a1", "z-score": "0.505 (inactive)"}
{"sequence": "GGCCUUUGGGAAAACAUGGTT against Zcchc14", "z-score": "-2.16 (active)"}
